# Assay outcomes (PubChem BioAssay)
# A selection: hits, their analogues and other compounds. The true share with any hit is near 4.2%.
# MITF TRPM1 HTS: activators of MITF-driven TRPM1 promoter reporter, primary screen, cell-based, SK-MEL-5, luciferase, single point. hit rate 0.75% among 300,000. AID 588334, 2011. activation, % at 12.5 µM. SK-MEL-5 TRPM1-promoter luciferase, 24 h; % of positive control, neutral wells = 0;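 active = mean activation of at least 80% with every replicate also reaching 80%; inconclusive = mean reaches 80% but some replicate falls short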;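 also: 0% = neutral control wells and 100% = parthenolide positive control wells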
# AHR activator: AHR activators, primary screen, cell-based, luminescence, luciferase reporter, human; Aryl hydrocarbon receptor (Homo sapiens), P35869; AHR-responsive luciferase reporter cells; activation, % at 5 µM; hit rate 2.5% among 320,000; AID 2796, 2010; in the data active = activation above about 47%;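 also: 0% = vehicle wells and 100% = reference agonist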
# FXN GAA850 act: FXN promoter activators, primary screen, cell-based, luciferase luminescence, HEK293 lucGAA850; activation, % at 6 µM; hit rate 0.56% among 360,000; HEK293 lucGAA850 FXN promoter luciferase reporter, 24 h; percent of 10 µM SAHA response;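 active = activation above the average of all compounds screened plus 3 SD, cutoff fixed separately per campaign, cut at about 7.5% in these data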;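 also: 0% = DMSO wells and 100% = 10 µM SAHA wells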
# Wnt act: Wnt/beta-catenin pathway activators, primary screen, cell-based, plate reader, single point | activation, % at 9.35 µM | hit rate 1.2% among 300,000 | AID 743398, 2014 | Wnt/beta-catenin reporter cell assay, activator; in the data active = activation above about 30%, passing the limit was not always enough; inconclusive = no clear call, values can overlap the other calls;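 also: 0% = neutral control wells and 100% = positive control wells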
# esBAF inh: Bmi1 luciferase reporter increase in mESCs, primary screen, esBAF inhibitor project, mouse ES cells, Bmi1 luciferase knock-in, single point; reporter increase, % at 12.5 µM; AID 602393, 2012; hit rate 2% among 350,000; 24 h; 100% = twice the neutral-well signal; in the data active = activation above about 40%; inconclusive = no clear call, values can overlap the other calls;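 also: 0% = median of the plate's neutral control wells and 100% = double that signal; a rise in the Bmi1 reporter signal indicates esBAF inhibition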
# * marks the source's active call; other numbers are inactive results; ? = inconclusive; / = no result shown.
SMILES,MITF TRPM1 HTS,AHR activator,FXN GAA850 act,Wnt act,esBAF inh
C[C@@H]1CCCCO[C@@H](CN(C)Cc2ccccc2)[C@H](C)CN([C@H](C)CO)C(=O)c2cc(NC(=O)c3ccncc3)ccc2O1,/,/,/,/,1
CO[C@@H]1CN(C)C(=O)c2cc(NC(C)=O)ccc2OC[C@H](C)NC[C@H]1C,/,/,/,/,-3
c1ccc(OCCNc2ccn3nc(-c4cccs4)cc3n2)cc1,/,/,4,-2,64*
Cc1ccsc1C(=O)NCCc1c[nH]c2ccccc12,50,10,2,24,50*
COc1ccccc1C(=O)Nc1nc2cc3c(cc2s1)OCO3,66,44,6,-1,57*
C[C@H](CO)N1C[C@H](C)[C@H](CN(C)C(=O)NC2CCCCC2)Oc2ccc(NC(=O)C3CC3)cc2CC1=O,/,/,/,/,-2
c1ccc(N=NC2=NN(c3ccccc3)CS2)cc1,/,/,2,54*,/
Cc1cccc(NC(=S)/N=C(\N)Nc2nc(C)c3cc(C)ccc3n2)c1,11,-11,0,-1,4
CN1C[C@@H]2[C@H](c3ccccc31)[C@H](CO)N2C(=O)C1CCOCC1,/,/,/,/,3
O=C(O)c1ccc(Nc2cnc3ccccc3n2)cc1,18,22,6,/,28
CC1CCc2c(sc(/N=C/N(C)C)c2C#N)C1 (stereo not drawn),55,12,4,39*,/
COc1ccc(C(O)c2nc(-c3ccc(N(C)C)cc3)cs2)cc1 (stereo not drawn),/,/,0,7,?
Cc1noc(C)c1NC(=O)Nc1ccc2c(c1)CC(=O)N([C@@H](C)CO)C[C@H](C)[C@@H](CN(C)S(=O)(=O)c1ccc(Cl)cc1)O2,/,/,/,/,0
CSCCC(NC(=O)c1ccc(Cl)cc1)C(=O)OCC(=O)Nc1cc(Cl)ccc1C#N (stereo not drawn),-18,56*,2,/,/
O=C(Nc1ccccn1)c1ccc(C(=O)Nc2ccccn2)cc1,/,2,0,/,28
C[C@@H]1CN([C@@H](C)CO)C(=O)c2cc(NC(=O)CCC(F)(F)F)ccc2O[C@@H](C)CCCCO[C@H]1CN(C)Cc1ccc2c(c1)OCO2,/,/,/,/,1
NC1=NC(=Nc2ccc(Cl)cc2)c2ccccc21,-12,56*,0,14,/
COc1ccc(CN(C)C[C@@H]2OCCCC[C@H](C)Oc3ccc(NC(=O)NC4CCCCC4)cc3C(=O)N([C@@H](C)CO)C[C@@H]2C)cc1,/,/,/,/,0
CCCN(C)C[C@@H]1OCCCC[C@@H](C)Oc2ccc(NS(=O)(=O)c3c(C)noc3C)cc2C(=O)N([C@@H](C)CO)C[C@@H]1C,/,/,/,/,0
O=C(Nc1cccc([N+](=O)[O-])c1)Nc1ccc2c(c1)OCCO2,90*,20,-1,10,/
Cc1cc(C=C(C#N)C#N)c(C)n1-c1ccccc1,44,16,3,/,46*
CCOC(=O)c1nn(-c2ccc(C)cc2)cc1C(=O)c1ccccc1,/,1,4,/,79*
Cc1noc(C)c1NC(=O)Nc1ccc2c(c1)C(=O)N([C@H](C)CO)C[C@@H](C)[C@H](CN(C)S(=O)(=O)c1ccc(F)cc1)OCCCC[C@H](C)O2,/,/,/,/,0
COc1ccc(-c2ccc(C(=S)N3CCN(C(C)=O)CC3)o2)cc1,11,1,4,-2,3
O=C(CN(c1cccc(Cl)c1)S(=O)(=O)c1ccc(Cl)cc1)N1CCc2ccccc2C1,10,61*,0,-26,/
SMILES,MITF TRPM1 HTS,AHR activator,FXN GAA850 act,Wnt act,esBAF inh
COC(=O)c1nc2cc3c(cc2c(C)c1C(=O)OC)OCO3,/,1,-2,/,6
Cc1ccc2oc3ccccc3c(=O)c2c1,101*,/,2,29,62*
COc1cc(C(=O)N/N=C2\CCS(=O)(=O)c3ccc(F)cc32)cc(OC)c1OC,2,6,0,/,5
CCC(=O)Nc1ccc2c(c1)C(=O)N(C)C[C@@H](OC)[C@H](C)CN(Cc1ccncc1)[C@H](C)CO2,/,/,/,/,-5
Cc1csc(=NC(=O)c2ccccc2)n1C,/,42,7,34*,?
CCOC(=O)/C=C1/N(C)c2ccccc2C1(C)C,16,-1,2,41*,0
Cc1ccc(C(=O)N/N=C(/CC(=O)c2cccs2)C(F)(F)F)cc1,-3,62*,-1,-2,/
CN(C)CC(=O)N1[C@@H]2Cn3c(cccc3=O)[C@H]1[C@@H](C(=O)NCc1ccccc1)[C@@H]2CO,/,/,/,/,2
Cc1csc(NC(=S)NC(=O)c2ccccc2)n1,109*,1,6,24,?
COC(=O)/C=c1/sc2nc3ccccc3n2c1=O,-3,1,0,/,-3
Cc1oc2ccc(OCC(N)=O)cc2c1C(=O)OC(C)C,/,59*,1,-7,-10
COc1ccc(OCc2cc(C(=O)N3CCCC(O)C3)no2)c2ccccc12 (stereo not drawn),28,52*,8,30,/
COc1ccc(NC(=O)Nc2ccc(C)cc2OC(F)F)cc1OC,/,10,-1,/,-9
CCN(CC)c1ccc(-n2cc3c(=O)n(C)c(=O)n(C)c3c2)cc1,18,-1,4,/,?
COc1cccc2cc(-c3n[nH]c(=S)n3C)oc12,-8,-2,0,-2,/
N/C(=N\OC(=O)COc1ccc(Cl)cc1Cl)c1ccncc1,56,/,3,8,71*
O=C(NCc1ccc2c(c1)OCO2)Nc1cccc(Cl)c1,80*,30,4,11,67*
CCCC(=O)Nc1ccc2c(c1)C(=O)N(C)[C@H]1CC[C@@H](CC(=O)NC3CCCC3)O[C@H]1CO2,/,/,/,/,-7
C[C@@H]1CN([C@H](C)CO)C(=O)c2cccc(NC(=O)c3ccc(-c4nccs4)cc3)c2O[C@@H]1CN(C)C(=O)Nc1ccc(F)cc1,/,/,/,/,-2
C[C@H](CO)N1C[C@H](C)[C@@H](CN(C)C(=O)Cc2ccccn2)Oc2ncc(C#CC3CCCCC3)cc2C1=O,/,/,/,/,4
COc1ccc(CNc2ccc3cn[nH]c3c2)c(OC)c1OC,-25,27,-2,/,/
Clc1ccc(-c2csc(N/N=C/c3ccc4c(c3)OCO4)n2)cc1,-2,63*,3,1,/
CC(C)(C)C(=O)/C=C(N)/C=C/c1ccccc1,74,14,4,/,57*
COC(=O)c1sccc1NC(=O)c1ccc(C)cc1,-12,28,2,6,4
